Compound activity from PubChem.
The list is not random: actives were taken first. Their share in the collection is about 6.4%.
KinaseGlo FLuc: Kinase-Glo luciferase inhibition (counter-screen); Kinase-Glo luciferase, ATP luminescence, 8 min; Q27757; Potency, µM (titrated, usually from 38.3 µM), inactives show at the top dose activity change, negative = inhibition, most hits filed as inhibitors; 0.28% of 200,000 active; AID 1379; further: nearly all actives have a fitted effect of over 60% in size
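Substrate mix (final 50 mM imidazole pH 7.2, 50 mM KCl, 7 mM MgCl2, 10 uM ATP, 0.01% Tween 20, 0.05% BSA) plus pin-tool compound, then Kinase-Glo detection mix; 8 min ambient, luminescence read.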
RORg inh: ROR gamma (mouse) transcription inhibition | P51450 | Drosophila S2 Gal4-RORgamma UAS-luciferase reporter, 20 h | Potency, µM (doses to about 53.6 µM), without a hit: at the top dose activity change, negative = inhibition, actives largely listed as inhibitors | 5.4% of 310,000 active | AID 2551; further: nearly all actives have a fitted effect of over 60% in size
Target sequence (P51450 whole entry, looked up, the tested form may be a part): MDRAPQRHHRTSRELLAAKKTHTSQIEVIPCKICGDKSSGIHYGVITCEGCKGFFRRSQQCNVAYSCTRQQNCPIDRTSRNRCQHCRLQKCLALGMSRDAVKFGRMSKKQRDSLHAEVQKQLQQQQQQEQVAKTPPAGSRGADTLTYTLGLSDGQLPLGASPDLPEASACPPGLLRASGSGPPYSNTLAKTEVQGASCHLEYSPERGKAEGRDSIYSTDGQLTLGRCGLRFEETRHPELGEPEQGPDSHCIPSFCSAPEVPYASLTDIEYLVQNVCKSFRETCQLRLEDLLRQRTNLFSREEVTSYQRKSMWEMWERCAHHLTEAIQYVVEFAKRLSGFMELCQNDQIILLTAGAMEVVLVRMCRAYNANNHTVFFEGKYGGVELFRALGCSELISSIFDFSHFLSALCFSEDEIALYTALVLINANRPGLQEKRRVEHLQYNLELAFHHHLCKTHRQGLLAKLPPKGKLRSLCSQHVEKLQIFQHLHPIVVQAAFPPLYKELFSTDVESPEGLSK
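Luciferase reporter read in Schneider cells carrying Gal4-RORγ (mouse) and UAS-Photinus luciferase; cells given compound 1 h before 700 uM copper sulfate induction, then incubated 20 h at ambient temperature.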
VP16 counter: counter-screen for ROR gamma inhibitors: Gal4-VP16 reporter; Drosophila S2 Gal4-VP16 UAS-luciferase, luminescence, 20 h; 3.5% of 310,000 active; Potency, µM (highest dose often 53.6 µM), for the others: at the highest dose activity, negative = inhibition, hits mostly inhibitors; AID 2546;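 further: Gal4-VP16 expression switched on by copper sulfate through the metallothionein promoter; nearly all actives have a fitted effect of over 50% in size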
* marks the source's active call; other numbers are inactive results; [ ] = another dose, or the depositor's remark. The call rests on the fitted dose curve; in most records, active means well fitted curve in the direction sought with a large enough effect; inconclusive means small, poorly fitted or top-dose-only effect, or another doubt; inactive means no such curve, though single readings can be large; an effect the other way counts as inactive or inconclusive. On the % scale 0 is the no-effect control and ±100 the full control effect; potency means the concentration at half of the fitted maximal effect.

Results for O=C(C1CCN(C2CC(=O)N(c3ccc(F)cc3)C2=O)CC1)N1CCOCC1 (stereo not drawn) ?
KinaseGlo FLuc: -5%; RORg inh: 13µM*; VP16 counter: inconclusive

How did Clc1ncnc2scc(-c3ccc(Br)cc3)c12 do in these assays?
KinaseGlo FLuc: 1%; RORg inh: 11µM*; VP16 counter: inconclusive

What do the screens show for `COc1cccc(C(=O)O/N=C(\N)CS(=O)(=O)c2ccccc2)c1`?
RORg inh: -26%; VP16 counter: -8%

Results for Cc1ccc(NC(=S)Nc2ccc3cn[nH]c3c2)cc1C ?
RORg inh: 13µM*; VP16 counter: 5µM*

Results for CCC(C)C(NC(=O)c1ccc(Cl)cc1Cl)C(=O)O (stereo not drawn) ?
KinaseGlo FLuc: 0%; RORg inh: 3%; VP16 counter: 0%

Results for Cc1ccccc1C1CC(=O)Oc2cc(C)c(Br)c(C)c21 (stereo not drawn) ?
KinaseGlo FLuc: 0%[39.9 µM]; RORg inh: -8%; VP16 counter: -21%

What do the screens show for `CCCCCCCCCCCCCCCCOC[C@H](COP(=O)([O-])OCC[N+](C)(C)C)OC(=O)NC`?
KinaseGlo FLuc: 2%; RORg inh: 1%; VP16 counter: -4%

How did CC(C)CNC(=O)COc1ncnc2sccc12 do in these assays?
KinaseGlo FLuc: -5%; RORg inh: 6%; VP16 counter: -20%

How did COc1ccc2c(c1O)C(=O)c1ccccc1C2=O do in these assays?
RORg inh: -3%; VP16 counter: 17%

Results for Cc1cc2c(=O)n(Cc3ccco3)c(SCC(=O)c3ccc(Cl)s3)nc2s1 ?
KinaseGlo FLuc: 3%; RORg inh: inconclusive; VP16 counter: inconclusive

What do the screens show for `Cc1nnsc1C(=O)N/N=C/c1ccccc1`?
KinaseGlo FLuc: -5%; RORg inh: 12%; VP16 counter: 4%

Results for O=C(c1ccc(S(=O)(=O)Nc2ccccc2)cc1)N1CCCCCCC1 ?
RORg inh: 1%; VP16 counter: 2%

Results for CCCOc1ccc(C(=O)NC(=S)Nc2nc3ccccc3s2)cc1 ?
KinaseGlo FLuc: -3%; RORg inh: 0.79µM*; VP16 counter: inconclusive

How did c1ccc2c(c1)CC1(CCCC1)N=C2N1CCOCC1 do in these assays?
RORg inh: 23%; VP16 counter: -7%

How did S=C(c1cccs1)N1CCCC1 do in these assays?
KinaseGlo FLuc: -2%; RORg inh: 25%[0.365 µM]

How did Cc1ccc(C(=O)N2CCN(c3ncccn3)CC2)cc1 do in these assays?
RORg inh: 15%; VP16 counter: -2%

Results for COc1cc(C2NC(=O)CCC2[N+](=O)[O-])cc(OC)c1OC (stereo not drawn) ?
RORg inh: -4%; VP16 counter: -2%

What do the screens show for `CCCCC(=O)NC(c1ccc([N+](=O)[O-])cc1)c1c(O)ccc2ccccc12` (stereo not drawn)?
KinaseGlo FLuc: 0%; RORg inh: inconclusive; VP16 counter: inconclusive

How did N#Cc1nc(NCC2CC2)nc(Nc2ccccc2)n1 do in these assays?
VP16 counter: 2%

What do the screens show for `COc1ccc(C(=O)OCC(=O)Nc2c(C)cccc2C)c(OC)c1OC`?
RORg inh: 19%; VP16 counter: 7%

How did Cc1nn(-c2nnc(C)c(=O)[nH]2)c(C)c1SCC(=O)Nc1ccc(C(C)C)cc1 do in these assays?
KinaseGlo FLuc: 2%; RORg inh: 1.1µM*; VP16 counter: 19%

Results for COc1ccc(-c2nnc(SCC(=O)c3ccc[nH]3)o2)cc1 ?
KinaseGlo FLuc: -11%; RORg inh: inconclusive; VP16 counter: inconclusive

How did CCNc1nnc(-c2ccc(C)cc2)o1 do in these assays?
KinaseGlo FLuc: -6%; RORg inh: -23%; VP16 counter: -3%

What do the screens show for `COc1ccc(/C=C/C(=O)NC2CC3CCC2C3)cc1` (stereo not drawn)?
RORg inh: 19%; VP16 counter: 16%

What do the screens show for `O=C(N/N=C/c1ccc(-c2ccc([N+](=O)[O-])cc2)o1)[C@H]1C[C@@H]1c1ccccc1`?
RORg inh: 17%; VP16 counter: -4%

How did COc1ccc(C(=O)NC(=S)N(C)C2CCCCC2)cc1 do in these assays?
RORg inh: 2µM*; VP16 counter: 4µM*

What do the screens show for `O=C(Nc1nc2ccccc2[nH]1)c1cccc(S(=O)(=O)N2CCOCC2)c1`?
KinaseGlo FLuc: -5%; RORg inh: 8.9µM*; VP16 counter: inconclusive

Results for O=c1cc(-c2ccc(O)c(O)c2)oc2ccccc12 ?
KinaseGlo FLuc: -9%; RORg inh: 3.2µM*; VP16 counter: 1%

What do the screens show for `COc1ccc(-n2cc(CNCCCn3ccnc3)c(-c3cccc(F)c3)n2)cc1`?
KinaseGlo FLuc: -1%; RORg inh: 11µM*; VP16 counter: 32µM*

What do the screens show for `Cc1ccc[n+](CC(=O)Nc2nc3ccccc3s2)c1`?
KinaseGlo FLuc: 0%; RORg inh: 27%; VP16 counter: 2%

How did COC(=O)Nc1ccc(S(=O)(=O)NCCO)cc1 do in these assays?
KinaseGlo FLuc: -2%; RORg inh: 18%; VP16 counter: -3%

How did COc1ccc(CCNC(=O)NC2CCCCC2)cc1 do in these assays?
KinaseGlo FLuc: -3%; RORg inh: -6%; VP16 counter: 3%

How did CC(=O)c1ccccc1[N+](=O)[O-] do in these assays?
RORg inh: -3%; VP16 counter: 17%

Results for COC(=O)c1ccc(N2CCN(C)CC2)c(NC(=O)c2cccnc2)c1 ?
KinaseGlo FLuc: -3%; RORg inh: 10%; VP16 counter: -3%

What do the screens show for `O=C(N/N=C/c1ccc(N2CCOCC2)s1)c1ccccc1Br`?
KinaseGlo FLuc: -2%; RORg inh: 11µM*; VP16 counter: -7%

Results for O=C(Nc1ccc(Br)cn1)c1cccc(C(=O)Nc2ccc(Br)cn2)c1 ?
RORg inh: inconclusive; VP16 counter: 1.3µM*

What do the screens show for `Cc1c(-c2ccc(O)cc2)nn(-c2ccc(O)cc2)c1-c1ccc(OCCN2CCCCC2)cc1`?
KinaseGlo FLuc: 0%; RORg inh: inconclusive; VP16 counter: -1%

What do the screens show for `O=C(O)CNS(=O)(=O)c1ccc(Br)s1`?
KinaseGlo FLuc: 2%; RORg inh: 2%; VP16 counter: -5%

How did O=C(Oc1ccccc1)N1CCN(C(=O)c2ccco2)CC1 do in these assays?
RORg inh: 1%; VP16 counter: 4%

How did CCN(CC)c1ccc(-c2nn3c(-c4ccccc4OC)nnc3s2)cc1 do in these assays?
KinaseGlo FLuc: 8%; RORg inh: inconclusive; VP16 counter: 14µM*

What do the screens show for `Nc1cccc2c1C(=O)N(C(=O)/C=C/c1cccc(F)c1)C2=O`?
KinaseGlo FLuc: -5%; RORg inh: inconclusive; VP16 counter: 22µM*

Results for Cc1noc2ncnc(SCc3ccc(C(F)(F)F)cc3)c12 ?
RORg inh: inconclusive; VP16 counter: -7%

Results for COc1ccc(CCNc2cc(N3CCN(C(=O)c4ccc(C)cc4)CC3)ccc2[N+](=O)[O-])cc1OC ?
KinaseGlo FLuc: -2%; RORg inh: inconclusive; VP16 counter: -28%

What do the screens show for `Cc1cccc(N=Nc2ccc(O)c3ncccc23)c1`?
KinaseGlo FLuc: -8%; RORg inh: 0.11µM*; VP16 counter: 0.035µM*
